Molecules are shown by their SMILES. In all, about 340,000 compounds went through this assay and about 1,000 (0.29%) were called active. Cut-off read from the data, not from the text of the source: inconclusive = inhibition above about 27% without an active follow-up result; inactive = below that. Not all results are given here. Potency and affinity values are given separately.

The term inhibition denotes the drop in the measured response relative to a control, in per cent.

The experiment is described as follows: NS1A inhibition, H1N1 influenza, cell based functional assay (AID 504329). The settings on record: percent inhibition, at 12.5 µM, hits give high values.
For `O=C(N/N=C/c1c[nH]c2ccccc12)c1ccc(Cl)cc1`, the inhibition is 3.88% (inactive). To `Clc1ccc(OCc2nc(-c3ccccn3)n[nH]2)cc1` belongs 6.94% (inactive). `c1ccc(-c2nnc(-c3ccccn3)s2)nc1`: the inhibition is -1.25% (inactive). For the compound `c1ccc(-c2cnc(-c3ccccc3)nn2)cc1`, the inhibition was 10% (inactive). Regarding `c1ccc(-c2ccncc2)nc1`, the inhibition was -0.28% (inactive). For the compound `c1ccc(-c2nn[nH]n2)nc1`, the inhibition was -11.7% (inactive).

Regarding `c1ccc(-c2nc3ccccc3[nH]2)nc1`, the inhibition is 13.8% (inactive).

With `c1ccc(-c2nc(-c3ccccn3)nc(-c3ccccn3)n2)nc1`, the inhibition was 7.93% (inactive).

In the case of `Clc1ccc(-c2cnc3ccccc3n2)cc1`, the inhibition was -9.76% (inactive). On to `COc1ccc(C(C)=O)cc1CN(c1ccccc1OC)S(=O)(=O)c1cccs1`, for which the inhibition was 13.1% (inactive). On to `Cc1cc(C)nc(SCc2ccc(C(=O)N/N=C/c3ccco3)cc2)n1`, for which the inhibition is -4.36% (inactive). As to `CCCNS(=O)(=O)c1cccc(C(=O)NC2CCCc3ccccc32)c1` (centres undefined), the inhibition is -1.43% (inactive).

As for `Cc1ccc(C)c(SCC(=O)NC2CCS(=O)(=O)C2)c1` (centres undefined), the inhibition was -12.1% (inactive). Regarding `CCCCCCCCNC(=O)c1cnccn1`, the inhibition is -8.66% (inactive). As for `c1ccc(-c2nc(-c3ccccn3)no2)cc1`, the inhibition is -0.45% (inactive). Take `c1ccc(-c2nc3ccccc3nc2-c2ccccn2)nc1`: the inhibition was 0.35% (inactive). For `c1ccc(-c2n[nH]c(-c3ccccn3)n2)cc1`, the inhibition was -0.5% (inactive). For `Nc1nc(N)nc(-c2ccccc2O)n1` the value was 1.67% (inactive); for `c1ccc(-c2ccccn2)nc1`, -0.49% (inactive). Consider `CSc1nncc(-c2ccccc2)n1`, for which the inhibition is -2.08% (inactive). `c1cc(-c2n[nH]c(-c3ccncc3)n2)ccn1`: the inhibition was -1.91% (inactive). On to `Nc1nc(N)nc(-c2ccccc2-c2nc(N)nc(N)n2)n1`, for which the inhibition was 21.3% (inactive). Regarding `CCN(CC)S(=O)(=O)c1ccc(N2CCOCC2)c(NC(=O)COc2ccccc2C)c1`, the inhibition was -22.8% (inactive).

Regarding `CCc1nc2ccccc2n1Cc1cc(=O)n2cc(C)ccc2n1`, the inhibition is -1.64% (inactive).

Take `CCOc1ccc(NC(=S)N2CCN(S(=O)(=O)c3ccccc3)CC2)cc1`: the inhibition is 24.8% (inactive). `CC(C)(C)c1nnc(N/N=C/c2ccc(Br)cc2)n(N)c1=O`: the inhibition was -5.94% (inactive).

For `CCc1nnc(N/N=C/c2ccccc2F)n1N`, the inhibition is -9% (inactive). Regarding `Cc1nnc(N/N=C/c2ccccc2O)n1N`, the inhibition is 9.93% (inactive). Take `CCc1nnc(N/N=C/c2cc(C)c(C)cc2C)n1N`: the inhibition is -3.56% (inactive).

In the case of `CC(C)(C)c1nnc(N/N=C/c2ccc(O)cc2)n(N)c1=O`, the inhibition was 6.15% (inactive).

On to `CC(C)(C)c1nnc(N/N=C/c2ccccc2)n(N)c1=O`, for which the inhibition was -3.79% (inactive). Take `Cc1ccc(CN2CCC(n3nccc3NC(=O)CCOc3ccccc3)CC2)cc1C`: the inhibition was -4.94% (inactive). For `CCN1CCN(C(c2cc(OC)ccc2OC)c2nnnn2Cc2ccccc2)CC1` (centres undefined) the value was -5.45% (inactive). Regarding `Cc1cn(CC(=O)NCc2ccc3c(c2)OCO3)c(=O)[nH]c1=O`, the inhibition was 0.05% (inactive). As for `Cc1ccc(C(=O)COC(=O)CNC(=O)c2cccs2)cc1C`, the inhibition was 3.9% (inactive).

Take `Cc1ccc(CS(=O)Cc2ccc(C(=O)NCCc3ccccc3)o2)cc1` (centres undefined): the inhibition was 3.5% (inactive). For the compound `COc1ccc(N2CCN(C(=O)c3c(C)nn(-c4ccccc4)c3C)CC2)cc1`, the inhibition is 1.11% (inactive). With `COc1ccc(C(=O)Nc2ccc(Cl)cc2C(=O)N2CCCC(C)C2)cc1OC` (centres undefined), the inhibition is -10.1% (inactive). Take `O=S1(=O)[C@H]2CC3O[C@]2(C[C@@H]3c2ccc(F)cc2)CN1Cc1ccc(Cl)cc1`: the inhibition was -1.02% (inactive). As for `COc1cc(C(=O)NC2CCN(Cc3nnnn3Cc3cccs3)CC2)cc(OC)c1OC`, the inhibition was -19% (inactive). For `CCCNc1ncnc2onc(C)c12` the value was -5.28% (inactive); for `Oc1cc(NCc2ccc(F)cc2)cc2cccnc12`, -7.28% (inactive).

Consider `Oc1cc(NCc2ccc(Cl)cc2)cc2cccnc12`, for which the inhibition was -7.85% (inactive). As for `c1ccc(-c2csc(Nc3cccnc3)n2)nc1`, the inhibition is 14.1% (inactive). Take `Oc1cc(Nc2ccccc2)cc2cccnc12`: the inhibition was 3.79% (inactive). `O=C(Nc1ccncc1)c1cc2ccccc2cc1O`: the inhibition is -5.8% (inactive).

As for `Clc1cnc(Nc2cccnc2)c(Cl)c1`, the inhibition is -6.41% (inactive). Take `CC(=O)c1ccccc1OCC(O)CN1CCN(c2ccccn2)CC1` (centres undefined): the inhibition was -18.6% (inactive).

Take `CCOc1ccccc1N(CC(=O)Nc1ccccc1C(=O)N1CCOCC1)S(C)(=O)=O`: the inhibition is -12.1% (inactive). For the compound `COC(=O)c1ccccc1NC(=O)Nc1cccnc1`, the inhibition is -5.77% (inactive).

In the case of `CCOP(=O)(OCC)C(NC(=O)Nc1ccc(Cl)cc1)C(N)=O` (centres undefined), the inhibition was -4.5% (inactive). For `COc1cccc2cc(C(=O)NCC3CCCO3)c(=O)oc12` (centres undefined), the inhibition is 6.96% (inactive). With `COc1ccc(/C(O)=C2\C(=O)C(=O)N(CCN3CCOCC3)C2c2ccccc2OC)cc1` (centres undefined), the inhibition is -5.93% (inactive). With `CCc1cccc(NC(=O)CSCc2cc(=O)[nH][nH]2)c1`, the inhibition is 4.49% (inactive). Regarding `Cc1cnc(-n2c(=S)[nH]c3ccccc3c2=O)s1`, the inhibition is -7.74% (inactive).

Regarding `O=C(NCc1cc(C(F)(F)F)ccc1F)C1CCC(=O)N(C2CC2)C1` (centres undefined), the inhibition is -6.88% (inactive). For `Nc1ccc(N2CCN(c3ccc(F)cc3)CC2)cc1`, the inhibition is -1.58% (inactive).

Regarding `CCN1CCN(c2ccc(N)cc2)CC1`, the inhibition is 11.3% (inactive).

Regarding `N#Cc1ccc(C(=O)Nc2cc(C3CC3)nn2-c2ccccc2)cc1`, the inhibition is -9.27% (inactive). Turning to `CC[n+]1c(C)sc2c3ccsc3ccc21`, the inhibition was 2.89% (inactive). Turning to `Cn1c(SCC(=O)Nc2ccc(C(N)=O)cc2)nc2c(c1=O)SCC2`, the inhibition was -1.68% (inactive). In the case of `Oc1ccccc1N=Nc1ccccc1O`, the inhibition is 21.9% (inactive).

In the case of `Oc1ccccc1N=N/C(=N/Nc1ccccc1O)c1ccccc1`, the inhibition is -1.57% (inactive). As for `CC(=O)NC1C(Oc2ccccc2C)OC2COC(c3ccco3)OC2C1O` (centres undefined), the inhibition is -4.4% (inactive). With `Cc1ccn(CC(=O)N2CCCC(C(=O)c3cccc4ccccc34)C2)n1` (centres undefined), the inhibition was 1.06% (inactive).

As for `Cc1ccc(N2CC(C(=O)N3CCC(C(=O)NCCCOC(C)C)CC3)CC2=O)cc1` (centres undefined), the inhibition is -11.9% (inactive). `COc1cccc(/C=N/NC(=O)COc2cccc3cccnc23)c1O`: the inhibition is -3.74% (inactive). As to `O=C(COc1ccc(F)cc1)N/N=C/c1cccc2cccnc12`, the inhibition is -1.12% (inactive). Consider `Cc1ccccc1OCC(=O)N/N=C/c1cccc2cccnc12`, for which the inhibition is 11.7% (inactive).

For the compound `COc1ccc(OCC(=O)N/N=C/c2cccc3cccnc23)cc1`, the inhibition is 27.8% (inactive). As for `Cc1ccc(C(F)(F)F)cc1NC(N)=S`, the inhibition was 5.01% (inactive). Turning to `COc1ccc(/C=N/Nc2nncn2N)cc1Br`, the inhibition is 9.22% (inactive). To `Nn1cnnc1N/N=C/c1ccc(Cl)cc1Cl` belongs -12.4% (inactive); to `Cc1ccc(N(C)S(=O)(=O)c2ccc3[nH]cc(C(=O)NCCCN4CCOCC4)c(=O)c3c2)cc1C`, 4.79% (inactive).

On to `Cc1cc(=O)[nH]c(N/N=C/c2ccccc2C(F)(F)F)n1`, for which the inhibition was -5.35% (inactive). For the compound `Nc1ccc(N=Nc2ccccc2)c2ccccc12`, the inhibition is -3.26% (inactive). For `Nc1ccc(N=Nc2ccccc2)c(N)n1`, the inhibition is 18% (inactive). For `COCCn1c(CN2CC(C)CC(C)C2)nc2c1c(=O)n(C)c(=O)n2C` (centres undefined) the value was 3.18% (inactive); for `CC[n+]1c(/C=C/C=C/N(C(C)=O)c2ccccc2)sc2ccccc21`, 25.6% (inactive); for `CN(C)c1ccc(/C=C/c2nc3ccccc3s2)cc1`, -0.93% (inactive). For `CN(C)c1ccc(/C=C/c2cc[n+](C)cc2)cc1`, the inhibition was 7.63% (inactive). For `CC[n+]1c(/C=C/N(C)c2ccccc2)sc2ccc(Cl)cc21`, the inhibition was 0.72% (inactive).

As to `CCOc1nc(SCCOc2ccccc2)nc(N(C)C)n1`, the inhibition was 21.4% (inactive). As to `COc1ccc(NS(=O)(=O)c2cccc(C(=O)N/N=C(\C)c3ccncc3)c2)cc1`, the inhibition was -5.23% (inactive).

On to `O=Cc1ccc2ccc3cccnc3c2n1`, for which the inhibition was 9.05% (inactive). `Cc1ccc2ccc3ccc(C)nc3c2n1`: the inhibition was -7.29% (inactive).

As to `Cc1ccc2cccnc2c1N`, the inhibition was -4.2% (inactive). In the case of `c1cnc2c(c1)ccc1ncccc12`, the inhibition is -2.85% (inactive).

Turning to `Oc1c(Cl)cc(Cl)c2cccnc12`, the inhibition was -14.4% (inactive). As for `Clc1ccc2ccc3cccnc3c2n1`, the inhibition was -25.7% (inactive). Turning to `O=S1(=O)NC(=NCCc2ccccn2)c2ccccc21`, the inhibition is -4.92% (inactive). In the case of `Clc1cc2cccnc2c2ccccc12`, the inhibition was -7.93% (inactive). Turning to `CCc1cc(C(=O)N2CCCC(N3CCN(c4cccc(C(F)(F)F)c4)CC3)C2)n(C)n1` (centres undefined), the inhibition is -0.25% (inactive). With `CCO/C=C/C(O)(CNC(=O)COc1ccccc1F)C(F)(F)F` (centres undefined), the inhibition is -0.96% (inactive).

As to `Cc1ccc(S(=O)(=O)N2CCN(S(=O)(=O)N3CCC(C)CC3)CC2)cc1C`, the inhibition is 2.71% (inactive). Take `CC(=O)Nc1nnc(SCC(=O)N2CCc3ccccc32)s1`: the inhibition is -6.4% (inactive). As to `O=C(NNc1ccc(-c2csnn2)cc1)c1ccccc1C(F)(F)F`, the inhibition was -23.8% (inactive).

`CC1=C(C(=O)Nc2cc(C(=O)N3CCN(c4cccc(C)c4C)CC3)ccc2C)SCCO1`: the inhibition is 8.75% (inactive). On to `Cc1cccc(NC2=C(NC(=O)c3ccccc3)C(=O)c3ccccc3C2=O)c1`, for which the inhibition was 28.6% (inactive).

Turning to `O=C(NC1=C(Nc2ccc(F)cc2)C(=O)c2ccccc2C1=O)c1ccc(Cl)cc1`, the inhibition was -4.19% (inactive). Take `O=C(NC1=C(Nc2ccc(Cl)cc2)C(=O)c2ccccc2C1=O)c1ccccc1`: the inhibition is 12.2% (inactive). For `CN(C1=C(NC(=O)c2ccccc2)C(=O)c2ccccc2C1=O)C1CCS(=O)(=O)C1` (centres undefined) the value was 4.18% (inactive). In the case of `COc1ccc(NC(=O)CN2CCN(CC(=O)Nc3ccccc3Cl)CC2)cc1Cl`, the inhibition is 3.53% (inactive). For `COc1cccc(CC(CC(=O)O)C(=O)Nc2cc(C)ccc2C)c1` (centres undefined), the inhibition is 2.74% (inactive).

Source of the values: PubChem BioAssay AID504329 (Southern Research Specialized Biocontainment Screening …, 2011).
